This is a sample that favours compounds with a hit; in the whole collection about 4.7% have one here.
SKKanGAS inh = SKKanGAS growth inhibition. S. pyogenes SKKanGAS, kanamycin growth, BacTiter-Glo, 6 h. inhibition, % at 7.5 µM. actives 1.3% (n = 300,000). AID 1662;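 active = mean replicate score, as percent of positive control median, at least 50; inconclusive = mean below 50 but one replicate at or above 50; inactive = mean and every replicate below 50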;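 also: strain carries kanamycin resistance gene driven by streptokinase promoter and grows in 40 µg/ml kanamycin; loss of luminescence reflects streptokinase promoter inhibition or plain growth inhibition; 0% = median of DMSO wells and 100% = positive control at its reference dose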
tim10-1 inh = inhibits growth of tim10-1 mutant yeast | inhibition, % at 20 µM | AID 463190 | S. cerevisiae tim10-1 ts strain growth, BacTiter-Glo, 24 h | actives 2.2% (n = 330,000);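 active = inhibition of at least 40%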;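 also: mutant grown at 25 °C; 0% = DMSO wells with yeast and 100% = wells holding no yeast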
TIM10 inh = inhibits growth of TIM10 yeast strain. actives 1.4% (n = 330,000). S. cerevisiae TIM10 strain growth, BacTiter-Glo luminescence, 24 h. AID 463195. inhibition, % at 10 µM;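 active = inhibition of 40% or more at the single tested concentration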;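 also: wild-type TIM10 isogenic control strain grown at permissive 25 °C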
tim23-1 inh = tim23-1 yeast growth inhibition | S. cerevisiae tim23-1 growth, BacTiter-Glo luminescence, 24 h | actives 1.3% (n = 330,000) | inhibition, % at 20 µM;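 active = growth inhibition of the mutant yeast at or above 50%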;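 also: temperature-sensitive mutant grown at 25 °C; plate controls were DMSO-treated mutant yeast for no effect and medium wells lacking yeast for full effect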
PfHsp90 yeast 2 = growth inhibition of yeast expressing Plasmodium Hsp90; S. cerevisiae expressing PfHsp90, BacTiter-Glo ATP, 48 h; yeast lacking PDR1 and PDR3 efflux regulators; inhibition, % at 9.4 µM; actives 0.32% (n = 310,000);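 active = every replicate shows inhibition above about 80%, whatever the replicate mean, limit read from the data; inconclusive = mean inhibition reaches the set limit but some replicate falls short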;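 also: 0% = DMSO neutral controls and 100% = 20 µM radicicol positive controls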
Calb FLC = C. albicans growth modulation with fluconazole. C. albicans CaCi-2 (fluconazole-resistant clinical isolate) + fluconazole, Alamar Blue growth, 48 h. growth inhibition, % (no concentration beside the values). actives 0.57% (n = 300,000). AID 1979;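 active = growth inhibition above about 58% in most replicates, limit read from the data, passing the limit was not always enough; inconclusive = exactly half the replicates above a set limit; inactive = most replicates below a set limit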;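 also: all wells also contain fluconazole at 8 µg/ml as a sub-toxic cotreatment; 0% = median of DMSO wells and 100% = median of geldanamycin control wells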
Numbers without * were called inactive; ? = inconclusive; nt = not tested or not shown.

SMILES	SKKanGAS inh	tim10-1 inh	TIM10 inh	tim23-1 inh	PfHsp90 yeast 2	Calb FLC
COc1ccc(N2CCN(C3CC(=O)NC3=O)CC2)cc1 (stereo unspecified)	15.0	-1.3	-5.3	11.1	-8.4	-11.0
COc1cc(C(=O)Oc2c(CN3CCOCC3)cc(Cl)c3cccnc23)cc(OC)c1OC	0.2	28.7	16.4	24.0	1.3	94.1*
Cc1ccc(-c2nn(-c3ccccc3)cc2C(N)=O)o1	2.0	0.2	17.0	-13.0	34.0	14.3
CC1CCCC(=NNC(=O)C2COc3ccccc3O2)C1 (stereo unspecified)	nt	-17.1	2.5	-7.6	-3.3	nt
CN(c1ccccc1)S(=O)(=O)c1ccc(C(=O)Nc2nnc(-c3ccc(F)cc3)o2)cc1	102.8*	29.9	29.9	6.0	nt	4.1
CCN(CC)c1ccc(/C=N/Nc2nc3ccccc3[nH]2)cc1	95.5*	nt	nt	nt	nt	65.3
CCn1nnnc1NC(=O)c1cccc(OC)c1	12.5	-6.0	-13.5	10.4	20.5	-1.1
COc1cccc2c1C(=O)c1c(O)c3c(c(O)c1C2=O)C[C@@](O)(C(=O)CO)C[C@@H]3O[C@H]1C[C@H](N)[C@@H](O)[C@H](C)O1	107.6*	-12.6	-20.3	36.0	-29.8	nt
Cc1csc(NC(=O)c2ccc(Cn3nc(C)c(Br)c3C)o2)n1	7.0	26.2	13.9	49.2	-4.4	7.3
O=C(/C=C/c1ccccc1)NC(=S)NNC(=O)Cc1cccs1	78.9*	23.2	5.3	-4.0	2.6	-9.5
O=C(OCc1csc(-c2ccccc2)n1)c1ccccc1O	49.9*	-10.6	5.0	6.8	-9.8	-7.4
O=C(c1ccccc1)c1c[nH]c(C(=O)NNc2ccccc2)c1	5.8	-31.0	-45.4	-7.4	7.2	99.1*
CCOC(=O)c1c(-c2ccc(C)o2)csc1NC(=S)NC(=O)c1cccs1	61.2*	29.8	28.7	23.7	16.3	1.9
CCC(C)n1c(NC(=O)c2ccccc2)c(C#N)c2nc3ccccc3nc21 (stereo unspecified)	69.1*	12.7	8.1	30.6	-1.7	0.1
O=C(Nc1ccccc1C(=O)Nc1nnc(C(F)(F)F)s1)c1ccccc1Cl	100.6*	6.6	9.0	9.6	-3.0	-8.0
Cc1cccc(OCCCCc2c(C)n[nH]c2C)c1C	99.4*	35.3	34.4	12.2	-48.1	?
CC(C)c1ccc(-c2nc(N3CCCC3)nc3n[nH]c(N)c23)cc1	53.0*	6.7	12.2	9.8	12.7	-7.9
O=C(Nc1ccc(NC(=O)c2cccs2)cc1Cl)c1ccco1	-0.6	-11.2	18.5	34.2	7.1	4.5
Cc1ccc(C(=O)NC(=S)Nc2cccc3c(C)cc(C)nc23)cc1	78.5*	-9.6	5.1	8.5	7.8	-3.9
CCCCC[n+]1ccn(-c2nc3ccccc3nc2[N-]S(=O)(=O)c2ccc(C)cc2)c1	1.0	11.4	-1.3	3.8	-30.8	0.4
COc1ccc(/C=N/NC(=O)Cc2csc(Nc3cccc(C(F)(F)F)c3)n2)cc1C	76.8*	18.2	9.2	13.6	-13.9	-3.6
CC1(C(=O)NC(=S)NNC(=O)c2ccncc2)CCCCC1	54.5*	22.4	13.8	12.5	22.2	-5.0
CC(=NNC(=S)N1CCN(C2CCCCCC2)CC1)c1ccccn1	nt	nt	nt	nt	103.3*	nt
COc1ccc(-n2nc(C(=O)NCC(=O)N3CCN(c4ccc(F)cc4)CC3)c3ccccc3c2=O)c(OC)c1	4.4	-6.1	7.8	7.7	-25.4	98.9*
Cc1cc(NS(=O)(=O)c2ccc(NC(=O)NC3CCCCC3)cc2)no1	-1.8	11.1	-11.2	-2.8	nt	6.1
SMILES	SKKanGAS inh	tim10-1 inh	TIM10 inh	tim23-1 inh	PfHsp90 yeast 2	Calb FLC
COC(=O)c1c(C)n(-c2ccccc2)c2ccc(O)cc12	-0.5	31.8	20.0	34.3	9.9	91.9*
Cc1ccc(C)c(OCCC(=O)OCC(=O)Nc2cc(S(=O)(=O)N3CCCCC3)ccc2C)c1	nt	22.5	19.1	31.0	-5.4	nt
O=C(N/N=C/C=C/c1ccccc1)c1cccs1	11.4	-1.8	33.4	42.4	15.2	-6.0
O=C1NN=C(c2ccccc2)C1Cc1ccccc1 (stereo unspecified)	nt	nt	nt	nt	9.1	nt
Cc1cc(C)cc(N2CCCn3c2nc2c3c(=O)[nH]c(=O)n2C)c1	0.2	-9.7	-0.6	-13.7	-5.1	1.2
Cc1ccccc1NC(=O)c1cccc(C(=O)Nc2ccccc2C)n1	11.0	-6.8	-7.8	10.6	-19.0	-4.9
O=C(C1CCCO1)N1CCN(S(=O)(=O)c2ccc(Cl)cc2)CC1 (stereo unspecified)	2.0	5.7	0.5	-1.6	-5.0	2.8
CC(C)CC(=O)Nc1cccc(NC(=O)c2ccccc2Cl)c1	-1.7	5.2	-3.1	25.3	-16.6	-3.5
Cc1cc(Br)ccc1NC(=O)CN(C)C(=O)c1cc([N+](=O)[O-])ccc1N1CCOCC1	-0.7	9.9	-4.0	7.0	6.1	12.5
Cn1c(C(=O)N2CCC(C(=O)NCc3ccccc3)CC2)cc2sccc21	-0.9	-0.5	-1.7	1.2	1.1	30.6
CCC(=O)NCCc1nc2cc(NC(=O)c3ccco3)ccc2n1C	-4.4	-16.7	7.1	8.2	20.8	0.0
CC(C)(C)OC(=O)C[C@@H]1C/C=C\C[C@@H](CC(=O)N(CCO)Cc2ccccc2)C(=O)N2CCC[C@@H]2COC1=O	nt	-6.2	0.4	2.0	-7.4	nt
O=C(NC(=S)NNC(=O)c1cccs1)c1ccc(Br)o1	101.1*	15.8	5.6	-9.5	4.8	-0.9
Cn1c(-c2c(N)n(CCCc3ccccc3)c3nc4ccccc4nc23)nc2ccccc21	113.4*	nt	nt	nt	-8.7	0.9
COc1ccc(/C=C/c2ccc3ccccc3[n+]2C)cc1OC	4.9	14.3	7.9	3.3	6.5	-6.0
COc1cc(C(=O)Nc2ccc(Cl)c([N+](=O)[O-])c2)cc(OC)c1OC	3.1	2.1	-10.9	-16.3	-31.7	-2.5
CCCCC[n+]1ccn(C2=C([O-])c3ccccc3C(=O)/C2=N\S(=O)(=O)c2ccccc2)c1	73.7*	4.2	12.4	10.7	2.9	2.5
CCn1c(=O)c(C(=O)NCCc2ccccc2)c(O)c2ccccc21	12.8	-6.7	10.6	-4.1	20.3	31.1
Cc1ccc(CN2CCN(C3CCOCC3)CC2CCO)cc1 (stereo unspecified)	17.2	-3.4	5.8	1.6	13.1	6.8
Clc1ccc(-c2cc3ccccc3nc2N2CCCC2)cc1	69.2*	7.2	11.5	25.5	nt	-29.3
CCC1=C([N+](=O)[O-])C(c2ccc3c(c2)OCO3)NC(=O)N1 (stereo unspecified)	-1.6	11.7	5.7	1.6	-7.8	2.7
O=C(Nc1ccccc1)C(=O)Nc1ccc2c(c1)N(C(=O)C1CC1)CCC2	54.5*	21.7	13.2	30.1	nt	-7.3

Source: PubChem
